Results from PubChem BioAssay AID1159580 (chemical genetic matrix, 2015).
Where “and” joins values, the source holds several entries; their conditions need not be identical. Equal values may be shown once. Out of some 5,500 compounds screened, about 2,000 (36%) were called active. Roughly 18% stayed inconclusive and do not appear here. No stated cut-off is given here; in the data, active means normalized growth mostly below about 0.91 (no sharp cut-off); inconclusive means no clear call, values can overlap the other calls; inactive means mostly above about 0.92. The list shows a part of the results.

Experiment: chemical genetic growth profiling, strain panel (AID 1159580);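 further: tested at 20 µM; growth read once vehicle control cultures reached saturation at 30 °C; 1 = growth at the plate median or of vehicle wells; lower values mean less growth of the strain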
Conditions: S. cerevisiae deletion strains, growth OD

Measured: normalized growth

COc1cc2c(cc1OC)[C@@H]1C(=O)c3ccc4oc(C(C)C)cc4c3O[C@@H]1CO2
inactive: locus YAL021C, strain ccr4, active compounds read low 0.983 | locus YAL026C, strain drs2, active compounds read low 0.995 | locus YAL030W, strain snc1, active compounds read low 1 | locus YBL061C, strain skt5, active compounds read low 0.995 | locus YBR009C, strain hhf1, active compounds read low 0.992 | locus YBR021W, strain FUR4, active compounds read low 1.01 | locus YBR023C, strain chs3, active compounds read low 0.996 | locus YBR171W, strain sec66, active compounds read low 0.999 | locus YBR229C, strain ROT2, active compounds read low 1.01 | locus YBR231C, strain swc5, active compounds read low 0.992 | locus YBR279W, strain paf1, active compounds read low 0.996 | locus YCL011C, strain gbp2, active compounds read low 0.97 | locus YCL016C, strain dcc1, active compounds read low 0.993 | locus YCL029C, strain bik1, active compounds read low 1.07 | locus YCL061C, strain MRC1, active compounds read low 0.981 | locus YCL069W, strain vba3, active compounds read low 1 | locus YCR088W, strain abp1, active compounds read low 0.993 | locus YDL005C, strain med2, active compounds read low 0.981 | locus YDL035C, strain GPR1, active compounds read low 1.02 | locus YDL040C, strain nat1, active compounds read low 0.989 | locus YDL074C, strain BRE1, active compounds read low 1.04 | locus YDL101C, strain DUN1, active compounds read low 1.01 | locus YDL185W, strain tfp1, active compounds read low 1.01 | locus YDL192W, strain arf1, active compounds read low 1.04 | locus YDR001C, strain nth1, active compounds read low 0.979 | locus YDR069C, strain doa4, active compounds read low 1.08 | locus YDR101C, strain arx1, active compounds read low 1.02 | locus YDR137W, strain rgp1, active compounds read low 0.992 | locus YDR150W, strain NUM1, active compounds read low 1.02 | locus YDR159W, strain sac3, active compounds read low 0.985 | locus YDR162C, strain NBP2, active compounds read low 1.04 | locus YDR195W, strain ref2 0.982 | locus YDR297W, strain sur2, active compounds read low 1.02 | locus YDR318W, strain mcm21, active compounds read low 1.04 | locus YDR334W, strain swr1, active compounds read low 0.977 | locus YDR335W, strain msn5, active compounds read low 0.986 | locus YDR388W, active compounds read low 1.02 | locus YDR392W, strain spt3, active compounds read low 0.996 | locus YDR502C, strain sam2, active compounds read low 1.03 | locus YEL003W, strain gim4, active compounds read low 1.01 | locus YEL037C, strain rad23, active compounds read low 0.995 | locus YEL061C, strain CIN8 (second series), active compounds read low 0.984 | locus YER015W, strain faa2, active compounds read low 0.99 | locus YER016W, strain bim1, active compounds read low 0.971 | locus YER110C, active compounds read low 1 | locus YER111C, strain swi4, active compounds read low 0.977 | locus YER155C, strain BEM2 (second series), active compounds read low 0.973 | locus YER155C, strain BEM2, active compounds read low 1.02 | locus YER167W, strain BCK2, active compounds read low 1.02 | locus YFR010W, strain ubp6, active compounds read low 0.998 | locus YGL078C, strain dbp3, active compounds read low 1.03 | locus YGL086W, strain mad1, active compounds read low 1.02 | locus YGL167C, strain pmr1, active compounds read low 0.982 | locus YGL173C, strain kem1, active compounds read low 0.975 | locus YGL227W, strain vid30, active compounds read low 0.982 | locus YGL240W, strain doc1, active compounds read low 0.991 | locus YGL248W, strain PDE1, active compounds read low 1.01 | locus YGL253W, strain hxk2, active compounds read low 0.991 | locus YGR078C, strain PAC10, active compounds read low 1.02 | locus YGR135W, strain pre9, active compounds read low 1.08 | locus YGR252W, strain gcn5, active compounds read low 1.01 | locus YHR013C, strain ard1, active compounds read low 0.973 | locus YHR027C, strain rpn1, active compounds read low 1 | locus YHR030C, strain SLT2, active compounds read low 0.999 | locus YHR079C, strain IRE1 (second series), active compounds read low 1 | locus YHR079C, strain IRE1, active compounds read low 0.985 | locus YHR094C, strain hxt1, active compounds read low 1.02 | locus YHR129C, strain ARP1, active compounds read low 1.02 | locus YHR142W, strain chs7, active compounds read low 1.01 | locus YHR200W, strain rpn10, active compounds read low 1.03 | locus YIL066C, strain RNR3, active compounds read low 1.02 | locus YIL073C, strain SPO22, active compounds read low 1.06 | locus YIL125W, strain kgd1, active compounds read low 1 | locus YIR030C, strain dcg1, active compounds read low 1.05 | locus YJL092W, strain hpr5, active compounds read low 0.968 | locus YJL095W, strain BCK1 (second series), active compounds read low 1.01 | locus YJL095W, strain BCK1, active compounds read low 1.04 and 0.981 | locus YJL115W, strain asf1, active compounds read low 0.957 | locus YJL129C, strain trk1, active compounds read low 0.974 | locus YJL134W, strain LCB3, active compounds read low 1.01 | locus YJL154C, strain vps35, active compounds read low 0.984 | locus YJL164C, strain tpk1, active compounds read low 1.03 | locus YJL166W, strain qcr8, active compounds read low 0.975 | locus YJL168C, strain set2, active compounds read low 1.01 | locus YJL187C, strain SWE1 (second series), active compounds read low 1.02 | locus YJR043C, strain POL32, active compounds read low 1.02 | locus YJR066W, strain TOR1, active compounds read low 0.907 | locus YKL009W, strain mrt4, active compounds read low 0.918 | locus YKL068W, active compounds read low 0.996 | locus YKL085W, strain MDH1 (second series), active compounds read low 0.989 | locus YKL085W, strain MDH1, active compounds read low 0.989 | locus YKL160W, strain elf1, active compounds read low 0.99 | locus YKL190W, strain CNB1, active compounds read low 1.02 | locus YKR001C, strain vps1, active compounds read low 1.02 | locus YKR026C, strain gcn3, active compounds read low 1 | locus YKR091W, strain srl3, active compounds read low 0.984 | locus YLL001W, strain dnm1, active compounds read low 0.972 | locus YLL026W, active compounds read low 0.976 | locus YLL041C, strain sdh2, active compounds read low 1.02 | locus YLR027C, strain aat2, active compounds read low 0.999 | locus YLR039C, strain RIC1, active compounds read low 1.1 | locus YLR058C, strain SHM2, active compounds read low 1.01 | locus YLR102C, strain apc9, active compounds read low 1.02 | locus YLR113W, strain HOG1, active compounds read low 1.05 | locus YLR221C, strain rsa3, active compounds read low 0.959 | locus YLR258W, strain gsy2, active compounds read low 0.992 | locus YLR262C, strain YPT6 (second series), active compounds read low 1.02 | locus YLR262C, strain YPT6, active compounds read low 1.06 | locus YLR268W, strain sec22, active compounds read low 1.02 | locus YLR320W, strain mms22, active compounds read low 0.986 | locus YLR330W, strain CHS5, active compounds read low 1.02 | locus YLR342W, strain FKS1 (second series), active compounds read low 1.03 | locus YLR342W, strain FKS1, active compounds read low 0.982 | locus YLR357W, strain rsc2, active compounds read low 0.986 | locus YLR370C, strain arc18, active compounds read low 0.981 | locus YLR371W, strain rom2, active compounds read low 1.06 | locus YLR384C, strain iki3, active compounds read low 0.993 | locus YLR418C, strain cdc73, active compounds read low 1.01 | locus YML016C, strain PPZ1, active compounds read low 1.02 | locus YML032C, strain rad52, active compounds read low 1.01 | locus YML120C, strain ndi1, active compounds read low 0.99 | locus YML124C, strain tub3, active compounds read low 1.03 | locus YMR058W, strain fet3, active compounds read low 0.968 | locus YMR078C, strain ctf18, active compounds read low 1.02 | locus YMR125W, strain sto1, active compounds read low 0.976 | locus YMR129W, active compounds read low 0.985 | locus YMR205C, strain PFK2, active compounds read low 0.987 | locus YMR223W, strain ubp8, active compounds read low 1.01 | locus YMR231W, strain pep5, active compounds read low 0.985 | locus YMR307W, strain GAS1, active compounds read low 0.974 | locus YNL067W, strain RPL9B, active compounds read low 1.02 | locus YNL071W, strain lat1, active compounds read low 1.05 | locus YNL183C, strain NPR1, active compounds read low 0.956 | locus YNL209W, strain ssb2, active compounds read low 0.993 | locus YNL233W, strain BNI4, active compounds read low 1.05 | locus YNL248C, strain rpa49, active compounds read low 0.976 | locus YNL250W, strain rad50, active compounds read low 1.02 | locus YNL271C, strain bni1, active compounds read low 1.02 | locus YNL298W, strain CLA4, active compounds read low 1.03 | locus YNL307C, strain MCK1, active compounds read low 1.03 | locus YNL322C, strain KRE1 (second series), active compounds read low 1 | locus YNL322C, strain KRE1, active compounds read low 1.01 | locus YNR049C, strain mso1, active compounds read low 0.982 | locus YNR052C, strain pop2, active compounds read low 1.01 | locus YOL006C, strain TOP1, active compounds read low 1.11 | locus YOL012C, strain htz1 0.869 | locus YOL147C, strain pex11, active compounds read low 1.04 | locus YOR001W, strain rrp6, active compounds read low 0.979 | locus YOR061W, strain CKA2, active compounds read low 1.02 | locus YOR069W, strain VPS5, active compounds read low 1.01 | locus YOR070C, strain gyp1, active compounds read low 0.987 | locus YOR080W, strain dia2, active compounds read low 0.965 | locus YOR083W, strain WHI5, active compounds read low 0.987 | locus YOR106W, strain vam3, active compounds read low 0.991 | locus YOR136W, strain idh2, active compounds read low 1 | locus YOR144C, strain elg1, active compounds read low 1.02 | locus YOR184W, strain ser1, active compounds read low 1.05 | locus YOR231W, strain MKK1, active compounds read low 0.975 | locus YOR265W, strain rbl2, active compounds read low 1 | locus YOR270C, strain vph1, active compounds read low 1.07 | locus YOR290C, strain snf2, active compounds read low 0.978 | locus YOR316C, strain cot1, active compounds read low 1 | locus YPL051W, strain arl3, active compounds read low 0.985 | locus YPL078C, strain atp4, active compounds read low 0.989 | locus YPL106C, strain sse1, active compounds read low 1.03 | locus YPL240C, strain hsp82, active compounds read low 1 | locus YPL256C, strain CLN2, active compounds read low 0.988 | locus YPR119W, strain clb2, active compounds read low 1.01 | locus YPR141C, strain kar3, active compounds read low 1.06 | locus YPR163C, strain tif3, active compounds read low 1.02 | locus YPR167C, strain met16, active compounds read low 1.05 | strain wtn01, active compounds read low 1.04
